The record followed here is PubChem BioAssay AID1903 (Southern Research Specialized Biocontainment Screening …, 2009).

In all, about 310,000 compounds went through this assay and about 1,200 (0.39%) were called active. How the calls were made is not given here. Only a sample is shown. Measured potencies and affinities stand elsewhere.

The target of this assay is Large T antigen (Simian virus 40) (UniProt P03070). Kind of assay: TAg ATPase/helicase activity blockers – biochemical (AID 1903). To be noted: SV40 large T antigen ATPase/helicase inhibition assay; at 20 µM; hits give high values.
Large T antigen (Simian virus 40), sequence (P03070 whole entry, looked up): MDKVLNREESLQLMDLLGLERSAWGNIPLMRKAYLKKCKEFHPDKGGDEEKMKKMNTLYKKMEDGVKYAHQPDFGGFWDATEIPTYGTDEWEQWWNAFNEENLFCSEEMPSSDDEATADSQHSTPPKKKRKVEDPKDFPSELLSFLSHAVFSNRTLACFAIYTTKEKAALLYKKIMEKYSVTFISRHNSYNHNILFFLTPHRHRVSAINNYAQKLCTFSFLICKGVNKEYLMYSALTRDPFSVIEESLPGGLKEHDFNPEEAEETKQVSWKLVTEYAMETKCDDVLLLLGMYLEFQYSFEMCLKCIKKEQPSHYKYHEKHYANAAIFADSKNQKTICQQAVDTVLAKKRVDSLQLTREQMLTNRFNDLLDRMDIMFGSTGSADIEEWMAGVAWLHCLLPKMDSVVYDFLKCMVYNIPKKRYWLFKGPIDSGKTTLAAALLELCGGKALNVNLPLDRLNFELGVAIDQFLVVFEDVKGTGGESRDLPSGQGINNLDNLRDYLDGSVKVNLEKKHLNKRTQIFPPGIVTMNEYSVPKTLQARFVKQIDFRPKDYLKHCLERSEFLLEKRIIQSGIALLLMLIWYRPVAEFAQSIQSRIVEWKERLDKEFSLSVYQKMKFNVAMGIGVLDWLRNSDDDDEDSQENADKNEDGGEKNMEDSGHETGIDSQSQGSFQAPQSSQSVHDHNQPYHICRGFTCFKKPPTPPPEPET
As for `O=C1OCc2cc(NC(=O)C3CCCCC3)ccc21`, the inhibition is 2.69% (inactive). On to `COc1cccc(-c2cc(CC3(O)CCN(CCCc4ccccc4)CC3)on2)c1`, for which the inhibition is 8.74% (inactive). To `Cc1ccc(S(=O)(=O)N2CCN(S(=O)(=O)N(C)C)CC2)c(C)c1` belongs 3.46% (inactive). With `COc1ccc(-n2c(C)cc(-c3csc(NC(=O)c4ccc(S(=O)(=O)N(C)C)cc4)n3)c2C)cc1` the figure was 11.5% (inactive). Turning to `Cc1c(CC(=O)NCCCC(=O)O)c(=O)oc2cc3oc4c(c3cc12)CCCC4`, the inhibition was 10% (inactive). With `CC(C)CCNC(=O)C1CC(=O)N(C2CCCC2)C1` (stereo not drawn) the figure was -3.66% (inactive). `S=C(NCC1CCCO1)Nc1ccc(Cl)c(Cl)c1` (stereo not drawn): the inhibition was 13.5% (inactive). With `Cc1ccc(CCN2CC(C(=O)NCCCN3CCN(C)CC3)CC2=O)cc1` (stereo not drawn) the figure was 3.28% (inactive); with `c1ccc(-n2nnnc2-n2nnc3ccccc32)cc1`, 9.04% (inactive); with `COCCN=C1Sc2nc3ccc(C)cc3cc2CN1Cc1ccco1`, 19.9% (inactive).

In the case of `Cc1cccc2cc3c(nc12)SC(=NCC1CCCO1)N(Cc1ccco1)C3` (stereo not drawn), the inhibition is 26% (inactive). On to `Oc1ccc(-c2csc(Nc3ccccn3)n2)cc1`, for which the inhibition is 22.2% (inactive). As for `Cc1csc(Nc2cccc3ccccc23)n1`, the inhibition is 11.9% (inactive). Regarding `Oc1ccc(-c2csc(Nc3ncccn3)n2)cc1`, the inhibition is 6.13% (inactive). With `Cc1ccnc(Nc2nc(-c3ccc(O)c(O)c3)cs2)c1` the figure was 32.9% (inactive); with `c1ccc(-c2csc(Nc3ccccn3)n2)cc1`, 9.23% (inactive). As for `Cc1cccc(Nc2nc(-c3ccc(O)c(O)c3)cs2)n1`, the inhibition is 30.3% (inactive). On to `c1ccc(-c2csc(Nc3ncccn3)n2)cc1`, for which the inhibition was 0.05% (inactive). To `Cc1ccc(Nc2nc(-c3ccc(F)cc3)cs2)nc1` belongs 9.89% (inactive); to `Cc1c(/C(Cc2ccccc2)=N/O)c2ccccc2n1C`, 15.5% (inactive). To `COc1ccccc1N(Cc1ccccc1)S(=O)(=O)c1cccc(C(=O)Nc2cc(C)ccn2)c1` belongs 11.2% (inactive); to `O=C(Nc1ccc2c3c(cccc13)CC2)c1ccc(Br)o1`, -1.82% (inactive); to `O=C(COC(=O)c1cc(S(=O)(=O)N2CCOCC2)ccc1Cl)Nc1ccc2c(c1)OCO2`, -0.55% (inactive). With `O=C(Cn1nnc2ccccc21)NC1CCCCC1` the figure was 7.66% (inactive).

For `CC(C(N)=O)N1c2cccc3cccc(c23)S1(=O)=O` (stereo not drawn), the inhibition is 5.84% (inactive). With `Cc1cc(C)c(OCC(=O)Nc2ccccn2)c([N+](=O)[O-])c1` the figure was 4.36% (inactive); with `COCCCNC(=O)c1ccc2c(=O)n(Cc3ccc(OC)cc3)c(=O)[nH]c2c1`, 17.4% (inactive). With `COc1ccc(CCNC(=O)CNC(=O)Cn2cnc3sc(C)c(C)c3c2=O)cc1OC` the figure was -8.68% (inactive); with `COc1ccc(Nc2c(C)cccc2C)cc1`, -1.03% (inactive). To `COc1ccc(Nc2ccc(Nc3ccc(OC)cc3)nn2)cc1` belongs 10.9% (inactive); to `O=C(O)CC1c2ccccc2CCN1S(=O)(=O)c1ccccc1` (stereo not drawn), 16.2% (inactive). Turning to `CCOCCc1nnc(NC(=O)Cc2ccc(Br)cc2)s1`, the inhibition was 4.12% (inactive). To `O=C(Cc1n[nH]c(=O)[nH]c1=O)N/N=C/c1cccc(O)c1` belongs 9.95% (inactive); to `Cc1ccc(Oc2nc3ccccc3n3c(C)nnc23)c(C)c1`, 1.35% (inactive). With `CCN(CC(=O)NC(=O)NC1CCCC1)Cc1ccccc1` the figure was 14.2% (inactive); with `COc1cc(-c2nc3cnccn3c2Nc2ccc(C)cc2)ccc1O`, 37% (inactive); with `COc1cc(-c2nc3cnccn3c2Nc2ccc(C(C)C)cc2)ccc1O`, 9.43% (inactive).

With `c1ccc(-c2nc3cnccn3c2Nc2ccc3c(c2)OCCO3)cc1`, the inhibition was 9.23% (inactive). With `COc1ccc(-c2nc3cnccn3c2Nc2ccc3c(c2)OCO3)cc1` the figure was 21.4% (inactive).

For the compound `Fc1ccc(-c2nc3cnccn3c2NC2CCCC2)cc1`, the inhibition was 3.13% (inactive). To `Cc1ccc(-c2nc3cnccn3c2Nc2ccc3c(c2)OCO3)cc1` belongs 25.3% (inactive); to `Clc1ccc(-c2nc3cnccn3c2NC2CCCC2)cc1`, 8.26% (inactive); to `c1cn2c(Nc3ccc4c(c3)OCCO4)c(-c3ccc(N4CCOCC4)cc3)nc2cn1`, 29.1% (inactive). With `CC(=O)c1c(C)[nH]c(C(=O)OCc2c(F)cccc2Cl)c1C` the figure was 20.8% (inactive); with `CN(C)C(=O)c1cn(-c2ccccc2)nc1-c1cc2ccccc2o1`, 0.09% (inactive). With `CCCC1CCC(c2ccc(/C(N)=N/O)cc2)CC1` (stereo not drawn) the figure was 4.39% (inactive). As to `CC(=O)NC(N1CCCCC1)C(F)(F)C(F)(F)C(F)(F)C(F)F` (stereo not drawn), the inhibition was -2.22% (inactive).

With `Cc1c(Cl)cccc1NC(=S)N(CCCN1CCOCC1)Cc1cccs1`, the inhibition was 3.79% (inactive).

For `Clc1ccc(-c2nc3ncccn3c2Nc2ccc3c(c2)OCO3)cc1`, the inhibition is 7.55% (inactive).

Turning to `Oc1ccc(-c2nc3ncccn3c2Nc2ccc3c(c2)OCCO3)cc1`, the inhibition was 13.3% (inactive).

Turning to `CC(C)OC(=O)/C(=C/c1ccc2c(c1)c1ccccc1n2C)NC(=O)c1ccccc1`, the inhibition is 3.18% (inactive). With `COc1ccc2c(c1)-c1nc(/N=C/c3ccc(O)cc3)sc1CC2` the figure was 15.8% (inactive); with `COc1ccc2c(c1)-c1nc(/N=C/c3c(O)ccc4ccccc34)sc1CC2`, 23.1% (inactive); with `Cn1nc(-c2ccccc2)cc1NC(=O)C1CCCCC1`, 5.74% (inactive). With `Nc1ccc(C(=O)c2cccs2)cc1` the figure was 6.86% (inactive); with `Cc1ccc(C(=O)c2cc(C)sc2N)cc1`, 19.1% (inactive).

Turning to `CSC1=NSC2=NC(=O)/C(=C/c3coc4ccccc4c3=O)C(=N)N12`, the inhibition was 12.2% (inactive).

Regarding `CCSC1=NSC2=NC(=O)/C(=C\c3coc4ccccc4c3=O)C(=N)N12`, the inhibition was 28.2% (inactive). To `N=C1/C(=C/c2coc3ccccc3c2=O)C(=O)N=C2SC(c3ccco3)=NN12` belongs 51.6% (inactive).

For `N=C1/C(=C\c2coc3ccccc3c2=O)C(=O)N=C2SC=CN12`, the inhibition is 34.7% (inactive). Take `CSC1=NSC2=NC(=O)/C(=C/c3coc4ccc(O)cc4c3=O)C(=N)N12`: the inhibition is 17.7% (inactive).

`CC(C)CSC1=NSC2=NC(=O)/C(=C\c3coc4ccccc4c3=O)C(=N)N12`: the inhibition was 13.7% (inactive). To `COc1ccccc1N1CCN(C(=O)c2oc3ccc(F)cc3c2C)CC1` belongs -1.49% (inactive); to `Cc1ccc(SC(CC(=O)c2ccc(C)cc2)C(=O)O)cc1` (stereo not drawn), 19.4% (inactive); to `O=C(CC(Sc1ccc(Br)cc1)C(=O)O)c1ccc(F)cc1` (stereo not drawn), 7.72% (inactive). For `COc1ccc(C2=NN(Cc3ccccc3)C3C(=O)NC(=O)C23)cc1` (stereo not drawn), the inhibition is 4.68% (inactive). For `CN1C(=O)C2C(c3ccc(N(C)C)cc3)NN(Cc3ccccc3)C2C1=O` (stereo not drawn), the inhibition was 19.9% (inactive).

Consider `CCOC(=O)N1CCN(c2cc(=O)n(-c3ccc(OC)cc3)c(=O)[nH]2)CC1`, for which the inhibition was -2.27% (inactive).

For the compound `Cc1ccccc1CNC(=O)Cn1ccc2cc(S(=O)(=O)N3CCCCCC3)ccc21`, the inhibition is 5.82% (inactive). With `O=C(COC(=O)c1ccc(CO)cc1)Nc1ccc(OC(F)F)cc1` the figure was -2.98% (inactive); with `Cc1nnc(NC(=O)CCS(=O)(=O)c2ccccc2)s1`, 19.4% (inactive); with `Nc1ccc2c(c1)nc(Cc1ccccc1)n2CCO`, 32.4% (inactive).

Consider `Cn1c(CO)nc2cc(N)ccc21`, for which the inhibition was 24.9% (inactive). With `Cn1ccnc1Sc1cc(Cl)ccc1[N+](=O)[O-]` the figure was 1.59% (inactive); with `CCOC(=O)C1=NN(C(C)=O)C2(CC(=O)N(c3ccc(C)c(C)c3)C2=O)C1` (stereo not drawn), 10.2% (inactive); with `O=C(NCC1CCCO1)C1CCN(C2CCN(C3CCCCCC3)CC2)CC1` (stereo not drawn), 6.53% (inactive).

As for `CSc1nc(C)c(CCOCc2ccc(F)cc2)c(=O)[nH]1`, the inhibition was 6.59% (inactive).

Turning to `COc1ccccc1N1C(=O)CC(Sc2nc(C)cc(C)n2)C1=O` (stereo not drawn), the inhibition is 5.59% (inactive). To `COc1ccccc1N1C(=O)C2CC(C)=C(C)CC2C1=O` (stereo not drawn) belongs 6.96% (inactive); to `CCCCOc1ccc(C2(C)NC(=O)NC2=O)cc1` (stereo not drawn), 3.93% (inactive). Consider `COc1ccc(S(=O)(=O)N(CC(=O)NCc2ccncc2)c2ccc(C)cc2)cc1OC`, for which the inhibition is 7.04% (inactive). With `CN(CC(=O)Nc1ccc(F)cc1)C(=O)COC(=O)Cc1cccs1` the figure was 8.61% (inactive); with `O=C(C1=NN[C@@H]2C(=O)N(c3cccc(F)c3)C(=O)[C@H]12)C(c1ccccc1)c1ccccc1`, 1.36% (inactive). With `Cn1cc(C(=O)c2cccc(Cl)c2)cc1/C=N\O` the figure was -2.98% (inactive). With `CC(=O)c1ccc(OC(=O)CN2C(=O)c3ccccc3C2=O)cc1` the figure was 14.1% (inactive).

Regarding `Oc1ccccc1N1CCN(C(=S)NCCc2ccccc2)CC1`, the inhibition is 7.92% (inactive). Turning to `O=S(=O)(c1cccs1)N1CCN(c2ccccc2)CC1`, the inhibition was 1.66% (inactive). To `CC(=O)c1ccc(N2CCN(C(=O)CCC(=O)c3cccs3)CC2)cc1` belongs 4.57% (inactive).

Turning to `O=S(=O)(c1cccs1)N1CCN(c2ccc(Cl)cc2)CC1`, the inhibition is 2.25% (inactive). To `S=C(NCCc1ccccc1)N1CCCC1` belongs 7.81% (inactive).

Regarding `O=C(NC(=S)N1CCCCC1)c1cccs1`, the inhibition was 9.19% (inactive).

On to `O=C(NC(=S)N1CCN(c2ccc(F)cc2)CC1)c1cccs1`, for which the inhibition is 1.9% (inactive). With `O=C(CCC(=O)N1CCN(c2cccc(Cl)c2)CC1)c1cccs1` the figure was 1.82% (inactive); with `CN1CCN(CCc2nc3cc(NC(=O)COc4ccc([N+](=O)[O-])cc4)ccc3n2C)CC1`, 16.7% (inactive); with `O=C(NCC1CCCO1)c1cn(-c2ccccc2)nc1-c1ccc(F)cc1` (stereo not drawn), 27.6% (inactive). For `COc1cc(S(=O)(=O)N2CCOCC2)cc(C(=O)c2nccn2C)c1OC`, the inhibition was -1.37% (inactive). With `CN(C(=O)COC(=O)CNC(=O)c1ccc(C(C)(C)C)cc1)c1c(N)n(Cc2ccccc2)c(=O)[nH]c1=O` the figure was 6.23% (inactive); with `COc1cnc(-c2ccccn2)nc1Oc1cccc(Cl)c1`, 30.5% (inactive).
